We go through five compounds from PubChem BioAssay.

The source made the active and inactive calls.

The nature of test [1]: small molecules captured by biotinylated probe aFSTL3 – biochemical, small-molecule microarray, fluorescence 635/667, stem cell growth factor project, primary screen (AID 1064).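 Further: measures binding of the biotinylated anti-FSTL3 antibody to printed compounds.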 The following applies: higher = more signal.
Test [2] can be described thus: binders from COS7 lysate, DM2A8 probe, primary screen, torsin A project, cell lysate, small-molecule microarray, fluorescence 635/667 (AID 1065). The following applies: higher = more signal, COS7 lysate expressing mutant human TOR1A.
The nature of test [3]: small molecules captured by biotinylated probe aFGF2 – biochemical, small-molecule microarray, fluorescence 635/667, stem cell growth factor project, primary screen (AID 1067).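 Further: measures binding of biotinylated aFGF2 protein to printed compounds on slides; z-score merges feature fluorescence and signal-to-noise across triplicate slides.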 The following applies: higher = more signal.
Test [4] can be described thus: small molecules captured by biotinylated probe aFGF10 – biochemical, small-molecule microarray, fluorescence 635/667, stem cell growth factor project, primary screen (AID 1071).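 Further: score merges 667 nm spot intensity and signal to noise from triplicate slides.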 The following applies: higher = more signal.
The target of test [5] is Neurogenic locus notch homolog protein 2 (Homo sapiens) (UniProt Q04721). In words: small molecules binding Notch2 protein – biochemical, small-molecule microarray, 635 nm fluorescence, stem cell growth factors, primary screen (AID 1073). The following applies: higher = more signal.
Test [6] addresses Pro-neuregulin-1, membrane-bound isoform (Homo sapiens) (UniProt Q02297). The test can be described thus: small molecules binding neuregulin-1 protein – biochemical, small-molecule microarray, fluorescence 635/667, psychiatric disease protein project, primary screen (AID 1075).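 Further: score combines 667 nm spot fluorescence with signal to noise.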 The following applies: NRG1 binding, 635 nm fluorescence, higher = more signal.
For test [7], the system named is Neuregulin-1 EGF-like domain. The test can be described thus: small molecules binding NRG1 EGF domain – biochemical, small-molecule microarray, 635 nm fluorescence, primary screen (AID 1081).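 Further: binding of the protein to compounds printed on small-molecule microarray slides.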 The following applies: higher = more signal.
The nature of test [8]: FRG1 expression reporter modulators in myotubes – cell-based, C2C12 myotubes, firefly/Renilla luciferase, luminescence, FRG1 inhibition for FSHD, primary screen (AID 1084). The following applies: FRG1 promoter luciferase, higher = more signal, called active from +8 up or from −8 down.
Test [9] can be described thus: small molecules captured by biotinylated probe aFST – biochemical, small-molecule microarray, fluorescence 635/667, stem cell growth factor project, primary screen (AID 1086).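 Further: score merges 667 nm fluorescence with signal-to-noise of each printed compound spot.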 The following applies: higher = more signal.
Test [10] is described as follows: binders of probe aHhip on microarray, primary screen, stem cell growth factor project, biochemical, small-molecule microarray, fluorescence 635/667 (AID 1087).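 Further: score merges spot fluorescence at 667nm with spot signal to noise ratio.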 The following applies: higher = more signal.
Test [11] relates to PRMT1 (protein arginine N-methyltransferase 1). The test can be described thus: small molecules binding arginine methyltransferase PRMT1 – biochemical, small-molecule microarray, 635 nm fluorescence, primary screen (AID 1088).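 Further: binding of Prmt1 protein to compounds spotted on small-molecule microarray slides.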 The following applies: higher = more signal.
A short description of test [12]: growth effects on S. cerevisiae YJM789 – YJM789 clinical isolate, OD600, 24 h, basal, primary screen (AID 1089).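 Further: growth of clinical yeast isolate S. cerevisiae YJM 789 seeded 1000 cells per well; test concentration not given here.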 The following applies: higher = more signal, called active from +8 up or from −8 down.
Test [13] can be described thus: S. pombe growth modifiers, basal conditions – strain 972, OD600, 24 h, no modulator, primary screen (AID 1090).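 Further: basal condition with compound alone and no growth modifier present; test concentration not given here.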 The following applies: S. pombe 972 growth, higher = more signal, called active from +8 up or from −8 down.
The nature of test [14]: budding yeast growth modifiers under rapamycin – strain BY4716, OD600, 96 h, primary screen (AID 1091). Further: test concentration not given here. The following applies: S. cerevisiae BY4716 + rapamycin, higher = more signal, called active from +8 up or from −8 down.
Test [15] addresses Torsin-1A-interacting protein 2 (Homo sapiens) (UniProt Q8NFQ8). The test can be described thus: small molecules binding lysate-expressed LULL1 – cell lysate, human LULL1 lysate, 635/667 nm fluorescence, primary screen (AID 1092).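 Further: probe is lysate of COS7 cells overexpressing human LULL1; score merges per-feature 667 nm fluorescence with signal-to-noise.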 The following applies: small-molecule microarray, hLULL1 lysate binding, 635 nm fluorescence; higher = more signal.
Test [16] in a line: optical density change of DRC41 E. coli – strain DRC41, OD650, 24 h, E. coli filamentation project, primary screen (AID 1093).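 Further: MC1000 strain lacking acrAB efflux and sulA so SOS filamentation is blocked; test concentration not given here.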 The following applies: E. coli DRC41 growth, higher = more signal, called active from +8 up or from −8 down.
Test [17] can be described thus: probe aLefty2 binding to arrayed compounds – biochemical, biotinylated probe, 635/667 nm fluorescence, primary screen (AID 1094).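 Further: score merges spot fluorescence near 667 nm with spot signal-to-noise ratio.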 The following applies: small-molecule microarray, higher = more signal.
Test [18] deals with Noggin (protein binding on small-molecule microarray). The test can be described thus: small molecules binding Noggin protein – biochemical, 635/667 nm fluorescence, primary screen (AID 1095).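 Further: score merges 667 nm feature fluorescence with signal to noise over triplicate slides.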 The following applies: 635 nm fluorescence, higher = more signal.
Test [19] concerns the target Neurogenic locus notch homolog protein 3 (Homo sapiens) (UniProt Q9UM47). In words: small molecules binding NOTCH3 protein – biochemical, 635/667 nm fluorescence, primary screen (AID 1096). The following applies: small-molecule microarray, 635 nm fluorescence, higher = more signal.
Test [20] can be described thus: probe aEGFR binding to arrayed compounds – biochemical, biotinylated probe, 635/667 nm fluorescence, primary screen (AID 1097).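 Further: probe is a biotinylated anti-EGFR antibody binding compounds printed on slides; score combines fluorescence near 667 nm and signal to noise of each spot.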 The following applies: small-molecule microarray, higher = more signal.

Sequence of Pro-neuregulin-1, membrane-bound isoform (Homo sapiens) (Q02297 whole entry, looked up, the tested form may be a part, canonical isoform): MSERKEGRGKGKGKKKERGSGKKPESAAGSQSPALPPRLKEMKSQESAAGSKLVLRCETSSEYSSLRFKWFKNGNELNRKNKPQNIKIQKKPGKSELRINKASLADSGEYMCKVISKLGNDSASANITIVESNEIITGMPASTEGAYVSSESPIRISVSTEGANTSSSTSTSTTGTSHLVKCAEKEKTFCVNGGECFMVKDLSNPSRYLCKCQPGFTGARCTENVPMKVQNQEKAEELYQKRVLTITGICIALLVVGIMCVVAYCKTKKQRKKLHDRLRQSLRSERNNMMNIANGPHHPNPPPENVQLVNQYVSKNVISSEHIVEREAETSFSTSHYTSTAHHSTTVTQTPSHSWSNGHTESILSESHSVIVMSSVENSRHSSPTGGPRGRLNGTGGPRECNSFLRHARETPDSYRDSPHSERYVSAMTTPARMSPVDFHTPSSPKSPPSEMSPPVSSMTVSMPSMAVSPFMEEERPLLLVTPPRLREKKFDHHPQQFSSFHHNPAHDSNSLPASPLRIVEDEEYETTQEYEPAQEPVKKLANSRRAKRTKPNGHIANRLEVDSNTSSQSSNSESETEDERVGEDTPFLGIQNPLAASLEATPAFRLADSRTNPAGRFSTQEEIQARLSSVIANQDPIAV
Sequence of Torsin-1A-interacting protein 2 (Homo sapiens) (Q8NFQ8 whole entry, looked up): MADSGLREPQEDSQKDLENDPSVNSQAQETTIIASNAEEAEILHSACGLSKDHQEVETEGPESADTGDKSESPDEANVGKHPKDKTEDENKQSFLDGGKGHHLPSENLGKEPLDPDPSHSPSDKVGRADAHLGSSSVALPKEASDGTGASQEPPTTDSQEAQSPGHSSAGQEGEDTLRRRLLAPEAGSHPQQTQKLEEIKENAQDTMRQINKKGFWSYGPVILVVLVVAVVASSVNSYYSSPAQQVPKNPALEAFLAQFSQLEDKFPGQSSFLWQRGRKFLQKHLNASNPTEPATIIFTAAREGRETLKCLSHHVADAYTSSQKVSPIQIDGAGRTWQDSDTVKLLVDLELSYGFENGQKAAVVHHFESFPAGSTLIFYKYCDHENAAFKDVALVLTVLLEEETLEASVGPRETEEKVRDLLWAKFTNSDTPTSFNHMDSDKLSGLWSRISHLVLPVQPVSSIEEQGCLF
Sequence of Neurogenic locus notch homolog protein 3 (Homo sapiens) (Q9UM47 whole entry, looked up): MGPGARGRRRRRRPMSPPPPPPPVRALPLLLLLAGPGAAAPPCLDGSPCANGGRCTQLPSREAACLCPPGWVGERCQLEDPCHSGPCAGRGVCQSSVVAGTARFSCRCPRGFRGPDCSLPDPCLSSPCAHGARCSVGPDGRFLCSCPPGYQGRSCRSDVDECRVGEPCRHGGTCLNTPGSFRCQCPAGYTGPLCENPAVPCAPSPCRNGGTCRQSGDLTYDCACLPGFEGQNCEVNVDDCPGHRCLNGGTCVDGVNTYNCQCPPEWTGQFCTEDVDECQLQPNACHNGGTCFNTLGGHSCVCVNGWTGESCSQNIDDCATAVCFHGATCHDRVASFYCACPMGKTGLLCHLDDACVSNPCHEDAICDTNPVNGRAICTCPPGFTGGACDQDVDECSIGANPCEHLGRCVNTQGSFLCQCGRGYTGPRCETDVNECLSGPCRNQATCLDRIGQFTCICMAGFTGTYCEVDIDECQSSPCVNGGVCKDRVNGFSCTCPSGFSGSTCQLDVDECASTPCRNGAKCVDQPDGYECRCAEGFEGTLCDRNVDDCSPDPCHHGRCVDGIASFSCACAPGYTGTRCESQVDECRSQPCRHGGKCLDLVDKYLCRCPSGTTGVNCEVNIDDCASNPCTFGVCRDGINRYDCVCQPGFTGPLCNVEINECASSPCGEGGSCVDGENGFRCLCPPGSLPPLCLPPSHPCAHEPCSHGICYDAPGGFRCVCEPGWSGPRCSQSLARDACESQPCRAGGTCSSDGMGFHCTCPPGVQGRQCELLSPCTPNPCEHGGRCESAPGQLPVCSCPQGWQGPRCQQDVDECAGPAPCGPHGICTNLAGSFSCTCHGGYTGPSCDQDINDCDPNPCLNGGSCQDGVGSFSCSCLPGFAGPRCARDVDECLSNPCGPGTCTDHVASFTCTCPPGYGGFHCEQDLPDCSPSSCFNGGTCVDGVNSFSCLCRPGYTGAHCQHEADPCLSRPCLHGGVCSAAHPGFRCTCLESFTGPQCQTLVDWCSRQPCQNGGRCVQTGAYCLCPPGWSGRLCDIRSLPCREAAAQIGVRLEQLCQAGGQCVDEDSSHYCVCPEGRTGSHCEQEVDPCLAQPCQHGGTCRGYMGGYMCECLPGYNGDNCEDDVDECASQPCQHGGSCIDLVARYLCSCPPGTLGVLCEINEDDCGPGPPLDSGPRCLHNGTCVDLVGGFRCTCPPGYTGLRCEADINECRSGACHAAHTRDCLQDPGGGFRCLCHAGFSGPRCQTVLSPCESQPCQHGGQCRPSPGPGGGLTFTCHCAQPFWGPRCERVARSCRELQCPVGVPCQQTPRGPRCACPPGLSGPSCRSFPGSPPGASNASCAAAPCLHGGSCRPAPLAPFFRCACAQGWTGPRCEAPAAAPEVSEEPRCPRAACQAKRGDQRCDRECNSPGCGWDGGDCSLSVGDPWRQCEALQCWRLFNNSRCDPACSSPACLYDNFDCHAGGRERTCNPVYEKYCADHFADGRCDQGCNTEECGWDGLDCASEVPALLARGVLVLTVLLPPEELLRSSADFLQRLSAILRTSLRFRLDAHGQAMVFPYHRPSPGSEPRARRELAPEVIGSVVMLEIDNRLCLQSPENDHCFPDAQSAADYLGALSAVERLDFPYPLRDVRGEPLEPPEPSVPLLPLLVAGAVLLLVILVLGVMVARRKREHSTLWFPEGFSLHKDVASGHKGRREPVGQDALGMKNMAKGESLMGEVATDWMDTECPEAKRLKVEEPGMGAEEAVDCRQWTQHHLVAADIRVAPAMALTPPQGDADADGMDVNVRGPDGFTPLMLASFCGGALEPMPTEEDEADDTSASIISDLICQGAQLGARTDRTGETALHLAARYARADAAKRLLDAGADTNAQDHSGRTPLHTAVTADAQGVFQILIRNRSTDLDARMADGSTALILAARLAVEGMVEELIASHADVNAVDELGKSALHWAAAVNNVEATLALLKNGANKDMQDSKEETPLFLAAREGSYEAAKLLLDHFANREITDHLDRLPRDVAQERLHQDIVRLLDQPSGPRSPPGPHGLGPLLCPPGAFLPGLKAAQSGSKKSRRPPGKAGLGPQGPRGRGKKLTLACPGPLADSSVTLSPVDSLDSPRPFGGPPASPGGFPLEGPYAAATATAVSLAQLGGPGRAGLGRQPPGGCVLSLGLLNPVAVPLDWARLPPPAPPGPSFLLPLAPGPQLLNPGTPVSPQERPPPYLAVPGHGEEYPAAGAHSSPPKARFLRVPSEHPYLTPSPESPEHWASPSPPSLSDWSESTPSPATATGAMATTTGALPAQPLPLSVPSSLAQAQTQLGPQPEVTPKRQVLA

Consider `COC(=O)c1ccc(C#CC(NP(=O)(c2ccccc2)c2ccccc2)c2ccccc2)cc1` (stereo not given), for which the composite z-score was 0.301 in test [1]; -0.214 in test [2]; -0.108 in [3]; 0.182 in test [4]; 1.87 in test [5]; 1.68 in test [6]. In addition, the composite z-score in [7] was 1.36; in test [9], 1.34; in test [10], 2.35; in test [11], -0.362; in test [15], 3.14; in [17] it was 0.594. In addition, the composite z-score in [18] is -0.0434; in [19], 1.05; in test [20], 0.093. In addition, the z-score is -0.131 (inactive) in test [8]; -0.664 (inactive) in test [12]; -11.5 (active) in test [13]; 1.25 (inactive) in test [14]; 0.0037 (inactive) in test [16].
In the case of `CO[C@H]1COC(=O)CC=C[C@@H](C)COC(=O)[C@@H](C)NC(=O)CC=C[C@@H]1C`, the composite z-score in test [1] was -1.1; in [2], 2.24; in [3], -0.138; in test [4], -0.248; in [5], -0.604; in test [6], -0.907. Also, the composite z-score in test [7] is -0.228; in test [9], 0.219; in test [10] it was 0.0274; in [11], 1.53; in test [15] it was -0.55; in test [17], -0.179. For the same compound, the composite z-score in [18] is 1.83; in test [19], 0.473; in test [20], -0.0243. The z-score in [8] was -1.88 (inactive); in [12], -3.75 (inactive); in test [13], -2.87 (inactive); in test [14] it was -2.71 (inactive); in [16], -0.288 (inactive).
In the case of `O=C1NC(=O)C2C1C=CC(C(O)C=Cc1ccc([N+](=O)[O-])cc1)N2Nc1ccccn1` (stereo not given), the composite z-score in test [1] is -0.273; in [2], 0.224; in test [3] it was 0.102; in test [4], 0.212; in test [5], 1.15; in test [6], -0.0777. The composite z-score is 0.966 in test [7]; -0.199 in test [9]; -0.226 in [10]; 0.403 in [11]; 1.51 in test [15]; 0.0866 in test [17]. For the same compound, the values for the composite z-score in [18], in test [19] and in test [20] were 0.289, -0.135 and -0.094, respectively. Besides, the z-score is 0.126 (inactive) in [8]; 0.459 (inactive) in [12]; 1.31 (inactive) in test [13]; -0.108 (inactive) in test [14]; -0.298 (inactive) in test [16].
Consider `C=CC[C@]1(C(=O)OC)N=C(c2ccc(OCCCO)cc2)O[C@H]1c1ccccc1CN=[N+]=[N-]`, for which the composite z-score in [1] was 2.1; in test [2], 0.164; in test [3], -0.0004; in test [4] it was -0.564; in [5], -0.543; in [6], 0.391. Moreover, the composite z-score was 0.863 in test [7]; 0.629 in test [9]; -0.0994 in test [10]; 0.828 in test [11]; 1.37 in test [15]; 0.4 in test [17]. For the same compound, the composite z-score in test [18] is -0.101; in test [19] it was -0.823; in [20], -0.0828. The z-score is -1.55 (inactive) in test [8]; -0.664 (inactive) in test [12]; -2.28 (inactive) in test [13]; -0.723 (inactive) in [14]; 1.37 (inactive) in test [16].
Turning to `Cc1ccc(S[C@]2(C(=O)NCCCN(C)C)CC(=O)N(Cc3ccccc3)[C@@H]2c2ccc(CO)cc2I)cc1`, the composite z-score in test [1] was 1.04; in test [2], -1.08; in test [3], -0.0785; in [4], -0.244; in test [5], -0.189; in test [6], 1.39. The composite z-score is 0.727 in test [7]; 1.04 in [9]; -0.427 in test [10]; 0.25 in test [11]; 2.68 in test [15]; 0.373 in [17]. Moreover, the values for the composite z-score in test [18], in test [19] and in [20] were -0.869, -0.723 and -0.13, respectively. Further, the z-score in test [8] is -0.463 (inactive); in test [12], -1.87 (inactive); in [13], -4.8 (inactive); in test [14] it was 0.768 (inactive); in test [16] it was -0.563 (inactive).
